Assay results from patent US20140271602, “NUCLEOTIDE-SPECIFIC RECOGNITION SEQUENCES FOR DESIGNER TAL EFFECTORS” (THE BROAD INSTITUTE INC., published 2014).

Target: T1, TALE2-NN (CACNA1C site 2 activator) (Xanthomonas (engineered), UniProt P14727 SEQ:1-983)
T1 chain: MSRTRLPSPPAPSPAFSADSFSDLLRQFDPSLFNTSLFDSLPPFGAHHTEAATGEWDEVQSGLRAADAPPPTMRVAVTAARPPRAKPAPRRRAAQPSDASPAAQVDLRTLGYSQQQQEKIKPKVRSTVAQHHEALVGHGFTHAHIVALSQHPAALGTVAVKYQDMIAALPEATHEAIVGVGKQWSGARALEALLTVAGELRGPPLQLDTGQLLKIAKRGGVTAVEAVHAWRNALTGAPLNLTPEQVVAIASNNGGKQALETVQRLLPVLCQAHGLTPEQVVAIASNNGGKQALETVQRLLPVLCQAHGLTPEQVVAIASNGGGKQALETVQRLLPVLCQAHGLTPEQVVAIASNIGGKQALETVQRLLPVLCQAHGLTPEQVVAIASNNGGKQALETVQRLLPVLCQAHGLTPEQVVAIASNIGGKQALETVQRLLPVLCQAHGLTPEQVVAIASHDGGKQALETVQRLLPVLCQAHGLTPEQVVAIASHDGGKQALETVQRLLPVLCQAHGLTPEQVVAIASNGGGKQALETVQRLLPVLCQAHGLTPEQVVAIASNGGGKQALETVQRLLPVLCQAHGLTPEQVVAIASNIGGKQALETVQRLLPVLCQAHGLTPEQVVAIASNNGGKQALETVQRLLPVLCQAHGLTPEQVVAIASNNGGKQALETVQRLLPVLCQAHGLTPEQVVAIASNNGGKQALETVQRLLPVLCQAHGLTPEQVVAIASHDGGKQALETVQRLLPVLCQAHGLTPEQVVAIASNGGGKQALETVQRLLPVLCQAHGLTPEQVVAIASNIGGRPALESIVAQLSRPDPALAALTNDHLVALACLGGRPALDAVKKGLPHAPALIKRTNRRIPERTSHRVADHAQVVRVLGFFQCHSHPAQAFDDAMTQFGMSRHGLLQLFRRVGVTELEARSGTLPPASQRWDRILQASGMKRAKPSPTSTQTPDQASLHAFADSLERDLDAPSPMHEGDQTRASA
Assay: cell_activity; luciferase reporter
Conditions: tags: VP64, 2A-GFP; dsDNA, one strand shown
Procedure: TALEs using NN, NK, NH, and HN as the G-targeting RVD were synthesized to target two distinct 18 bp target sites in the human CACNA1C locus. Changes in mRNA are measured using qRT-PCR as described previously. VP64, VP64 transcription activation domain. All results are collected from three independent experiments in HEK 293FT cells. Error bars indicate s.e.m.; n=3. FIG. 19(b) discloses SEQ ID NOS 63 and 62, respectively, in order of appearance.
To determine whether NH and HN are suitable replacements for NN as the G-specific RVD, specificity and activity strength of NN, NK, NH, and HN were directly compared. Two 18 bp targets within the CACNA1C locus in the human genome were chosen and four TALEs for each target were constructed, using NN, NK, NH, or HN as the G-targeting RVD (FIG. 19a). […] For each CACNA1C target site, four luciferase reporters were constructed: wild type genomic target, and wild type target with 2, 4, or all guanines mutated into adenines (FIG. 19a, G-to-A reporters), and compared the activity of each TALE using these reporters (FIG. 19a). […] Thus, focus was placed on the RVDs NN, NK, and NH in subsequent experiments to assess their usefulness in modulating transcription at endogenous human genome targets.

Sequence | binding signal
TAATAGACCTTAGGGCTA | 21.8 % reduction vs wild-type site
